The whole screen tested about 13,000 compounds, of which about 3,200 (25%) showed an effect of 50% or more. The list shows a part of the results.
Test system: P. falciparum stage V gametocytes
Set-up: BacTiter-Glo ATP luminescence viability of purified stage V gametocytes in 384-well plates, per cent inhibition versus DMSO
Conditions: 48 h, 5 µM; inhibitor

Question: For `COc1cc(CNC[C@@H](O)[C@H](Cc2ccccc2)NC(=O)c2cc(C3CCCC3)cc(N3CCCS3(=O)=O)c2)cc(OC)c1` [TCMDC-134560], which “% Inhibition” value is on record?
Answer: 26.15%

Question: For `Cc1ccccc1CNCC(O)c1cccc(C(F)(F)F)c1` (centres unmarked) [TCMDC-140393], which “% Inhibition” value is on record?
Answer: 2.038%

Question: Which “% Inhibition” value does the source give for `C=CCOC(=O)N1CCC(CNCc2cccc(-c3ccc(-c4nc5cccc(C)c5[nH]4)s3)c2)C1.O=C(O)C(F)(F)F` (centres unmarked) [TCMDC-133043] here?
Answer: 63.05%

Question: For `COc1cc(Nc2nccc(NCC(O)c3ccc(C(F)(F)F)cc3)n2)cc(OC)c1OC` (stereo not drawn) [TCMDC-136589], which “% Inhibition” value is on record?
Answer: -6.814%

Question: For `CC(=O)Nc1cccc(C(=O)Nc2ccc(-c3cccc(-c4nc5c(C)cccc5[nH]4)c3)cc2)c1` [TCMDC-132141], which “% Inhibition” value is on record?
Answer: -0.1401%

Question: For `CN1CCN(CCCN(Cc2ccc(-c3ccc(CNCc4ccc5c(c4)OCO5)cc3)cc2)C(=O)Nc2ccccc2)CC1` [TCMDC-140607], which “% Inhibition” value is on record?
Answer: 58.83%

Question: How did the “% Inhibition” value turn out when `COc1cc(OC)cc(C(=O)Nc2nc(-c3ccccn3)cs2)c1` [TCMDC-125345] was run?
Answer: 25.53%

Question: How did the “% Inhibition” value turn out when `FC(F)(F)c1ccc2nccc(NCc3ccccc3)c2c1` [TCMDC-138259] was run?
Answer: -8.95%

Question: How did the “% Inhibition” value turn out when `Cc1cc(C(F)(F)F)n2nc(C(=O)N(Cc3cncn3Cc3ccccc3F)CC3CC3)cc2n1` [TCMDC-132463] was run?
Answer: -10.43%

Question: For `CN1CCOc2ccc(Nc3nnc(-c4cccc(-c5cccnc5)c4)o3)cc2C1` [TCMDC-134278], which “% Inhibition” value is on record?
Answer: -13.91%

Question: How did the “% Inhibition” value turn out when `C=CCOC(=O)N1CCC(CNCc2ccc(-c3cccc(-c4nc5cccc(C)c5[nH]4)c3)cc2)C1.O=C(O)C(F)(F)F` (stereo not drawn) [TCMDC-133039] was run?
Answer: 9.6%

Question: `O=C(NC1CCCCC1)N(Cc1ccc(-c2cccc(CNC3CCCC3)c2)cc1)C1CCN(Cc2ccccc2)CC1` [TCMDC-140638] was tested. Which “% Inhibition” value did it give?
Answer: 83.36%

Question: `Cc1cc2ncn(-c3nccc(NCc4cccnc4)n3)c2cc1C` [TCMDC-135879] was tested. Which “% Inhibition” value did it give?
Answer: 55.3%

Question: For `COC(=O)c1ccc(NC(=O)c2ccc(CCN3CCC(c4nc(COCC(F)(F)F)c(-c5ccc(F)cc5)o4)CC3)cc2)cc1` [TCMDC-138133], which “% Inhibition” value is on record?
Answer: -17.07%

Question: `CN1CCN(c2ccc(-c3cc(-c4ccncc4)c(-c4ccc(Cl)c(O)c4)o3)cc2)CC1` [TCMDC-141308] was tested. Which “% Inhibition” value did it give?
Answer: 9.946%

Question: For `COc1cccc(CNC(=O)c2cnc(N3CCN(c4ccncc4)CC3)c(Cl)c2)c1` [TCMDC-134628], which “% Inhibition” value is on record?
Answer: 35.94%

Question: For `Cc1ncccc1C(=O)Nc1cccc(-c2cccc(-c3nc4c(C)cccc4[nH]3)c2)c1` [TCMDC-136861], which “% Inhibition” value is on record?
Answer: -23.88%

Question: `O=C(O)C(F)(F)F.c1ccc(CNCc2ccc(-c3ccc(-c4nc5ccccc5[nH]4)cc3)cc2)cc1` [TCMDC-132711] was tested. Which “% Inhibition” value did it give?
Answer: -28.39%

Question: For `CC(C)(C)c1nn(-c2ccc(Cl)cc2)c2[nH]c(=O)c(CNC3CCCC3)cc12` [TCMDC-123909], which “% Inhibition” value is on record?
Answer: 44.22%

Question: `CN1CCN(CC(=O)Nc2ccc(-c3ccc(-c4nc5cc(C(F)(F)F)ccc5[nH]4)s3)cc2)CC1` [TCMDC-136976] was tested. Which “% Inhibition” value did it give?
Answer: 14.59%

Question: Which “% Inhibition” value does the source give for `Cc1cc(N[C@@H](Cc2ccccc2)C(=O)NC2CCCC2)nc(NCC2CCCCC2)n1` [TCMDC-134927] here?
Answer: -16.19%

Question: `CC(C)(C)c1ccc2nc(-c3ccc(/C=C/C(=O)NCc4cccc(C(F)(F)F)c4)cc3)[nH]c2c1` [TCMDC-140458] was tested. Which “% Inhibition” value did it give?
Answer: -22.76%

Question: How did the “% Inhibition” value turn out when `CC(C)Cc1csc(NC(=O)C=Cc2ccco2)c1C(=O)O` [TCMDC-125660] was run?
Answer: 6.698%

Question: How did the “% Inhibition” value turn out when `O=C(/C=C/c1ccc(F)c(Br)c1)NCCCCCN1CCC(c2c[nH]c3ccccc23)CC1` [TCMDC-139235] was run?
Answer: -23.07%

Question: Which “% Inhibition” value does the source give for `CCc1cccc(-c2cc(=N)n(C)c3nc(N)[nH]c(=O)c23)c1` [TCMDC-137737] here?
Answer: -30.45%

Question: For `Cc1nc2nc(N)nc(N)c2c(C)c1Cc1ccc(C(N)=O)cc1` [TCMDC-137641], which “% Inhibition” value is on record?
Answer: 15.14%

Question: `Cc1cc(OC(C)C(=O)N2CCc3ccccc32)ccc1Cl` (stereo not drawn) [TCMDC-123696] was tested. Which “% Inhibition” value did it give?
Answer: 25.65%

Question: For `CCOc1ccc(-c2nonc2NC(=O)c2ccc(F)cc2)cc1OCC` [TCMDC-125209], which “% Inhibition” value is on record?
Answer: 63.55%

Question: Which “% Inhibition” value does the source give for `COc1cc2nc(N3CCC(CNC(=O)c4ccc(-c5ccc(Cl)cc5)cc4)CC3)nc(N)c2cc1OC` [TCMDC-138718] here?
Answer: 145.1%

Question: How did the “% Inhibition” value turn out when `Cc1ccc(C)c(S(=O)(=O)Nc2ccc(Br)cc2C(=O)Nc2cccc(C(F)(F)F)c2)c1` [TCMDC-141482] was run?
Answer: 10.24%

Question: Which “% Inhibition” value does the source give for `OCC1CCN(Cc2cccc(-c3ccc(-c4nc5ccc(F)cc5[nH]4)cc3)c2)CC1` [TCMDC-133934] here?
Answer: -11.78%

Question: `COc1cc(-c2cnc(N)c(-c3nc4ccccc4[nH]3)c2)cc(OC)c1OC` [TCMDC-138793] was tested. Which “% Inhibition” value did it give?
Answer: 9.298%

Question: `Cc1cc(OCc2ccncc2)cc2c1C(=O)CC(C)(C)O2` [TCMDC-131314] was tested. Which “% Inhibition” value did it give?
Answer: 21.7%

Question: How did the “% Inhibition” value turn out when `Cc1cccc2nc(-c3ccc(-c4cccc(CNC(C)C)c4)s3)[nH]c12.O=C(O)C(F)(F)F` [TCMDC-132743] was run?
Answer: 8.329%

Question: Which “% Inhibition” value does the source give for `Cc1cccc2nc(-c3ccc(-c4ccc(CN5CCN(C6CCN(C)CC6)CC5)cc4)s3)[nH]c12` [TCMDC-133866] here?
Answer: 107%

Question: For `c1cc2nc(CCCc3nc4ccc(C5=N[C@H]6CCCC[C@H]6N5)cc4[nH]3)[nH]c2cc1C1=N[C@@H]2CCCC[C@@H]2N1` [TCMDC-137234], which “% Inhibition” value is on record?
Answer: -8.612%

Question: How did the “% Inhibition” value turn out when `NOCCCOc1ccc(Cl)cc1` [TCMDC-123471] was run?
Answer: 6.801%

Question: Which “% Inhibition” value does the source give for `Cc1cc(N(C)C)nc(Nc2ccc(NC(=O)c3ccccc3C)cc2)n1` [TCMDC-124729] here?
Answer: -17.39%

Question: Which “% Inhibition” value does the source give for `CCCNc1nc(NCc2c(C)cccc2C)nc(NC(C)(C)C)n1` [TCMDC-133383] here?
Answer: 61.71%

Question: Which “% Inhibition” value does the source give for `CCN(CC1CCN(CC2(O)CCOCC2)CC1)c1cc(C)nc(Nc2ccc(Cl)cc2)n1` [TCMDC-133808] here?
Answer: 30.17%

Question: `CN1CCN(c2cc3c(cc2Cl)CCN3C(=O)Nc2ccc(NC(=O)c3ccc(C(F)(F)F)cc3)cc2)CC1` [TCMDC-139270] was tested. Which “% Inhibition” value did it give?
Answer: -10.1%

Question: Which “% Inhibition” value does the source give for `NS(=O)(=O)c1ccc(CNc2ccc3ncc(-c4ccc(OC(F)(F)F)cc4)n3n2)cc1` [TCMDC-136685] here?
Answer: 61.81%

Question: For `O=c1cc(NCCCNCc2sc(Br)nc2Br)[nH]c2ccccc12` [TCMDC-140422], which “% Inhibition” value is on record?
Answer: -16.17%

Question: For `CCN(CC)CCOc1ccc(Nc2ncc3cc(-c4c(Cl)cccc4Cl)c(=O)n(C)c3n2)cc1` [TCMDC-140940], which “% Inhibition” value is on record?
Answer: 0.9022%

Question: For `CC(=O)Nc1nc(C(=O)Nc2cccc(-c3ccc(-c4nc5cccc(C)c5[nH]4)s3)c2)cs1` [TCMDC-137132], which “% Inhibition” value is on record?
Answer: -23.79%

Question: With `Nc1nc2c(cnn2CCCCCCCP(=O)(O)O)c(=O)[nH]1` [TCMDC-137339] as the compound, how does the “% Inhibition” value read?
Answer: 21.15%

Question: `COc1cc2nc(N3CCN(C(=O)c4ccco4)CC3)nc(NCc3ccccc3)c2cc1OC` [TCMDC-132028] was tested. Which “% Inhibition” value did it give?
Answer: 52.38%

Question: For `O=C(NCCN1CCCC1)c1cccc(-c2ccc(-c3nc4ccc(F)cc4[nH]3)s2)c1` [TCMDC-132318], which “% Inhibition” value is on record?
Answer: 15.45%

Question: `COc1cc(CNCCCCCCNCc2cc(OC)c(OC)c3ccccc23)c2ccccc2c1OC` [TCMDC-137981] was tested. Which “% Inhibition” value did it give?
Answer: 104.3%

Question: For `O=C(/C=C/c1ccc(Cl)c(Cl)c1)N1CCC(CN2CCC(c3nc4ccccc4n3CCCO)CC2)CC1` [TCMDC-140312], which “% Inhibition” value is on record?
Answer: -4.21%

Question: Which “% Inhibition” value does the source give for `C=C(C)COc1ccc(-c2n[nH]c(C(F)(F)F)c2-c2ccccc2OC)c(O)c1` [TCMDC-124477] here?
Answer: 8.317%

Question: For `CN1CCN(Cc2ccc(-c3ccc4c(Nc5cc(O)c(Cl)cc5F)ccnc4c3)o2)CC1` [TCMDC-138446], which “% Inhibition” value is on record?
Answer: 74.65%

Question: How did the “% Inhibition” value turn out when `COc1cc(Nc2nc(N)n(C(=O)c3ccc4c(c3)OCO4)n2)cc(OC)c1OC` [TCMDC-136737] was run?
Answer: -65.07%

Question: How did the “% Inhibition” value turn out when `Cc1ccc2c(=O)cc(CCc3cccc(F)c3F)n(CC(=O)N(Cc3ccc(-c4ccc(C(F)(F)F)cc4)cc3)C3CCN(C)CC3)c2n1` [TCMDC-141317] was run?
Answer: 107%

Question: How did the “% Inhibition” value turn out when `NC(N)=NN=Cc1c2ccccc2c(Cl)c2cc(Cl)ccc12` [TCMDC-137903] was run?
Answer: 96.19%

Question: Which “% Inhibition” value does the source give for `Oc1ccc(CCNc2nc(N/N=C/C=C/c3ccc(Cl)cc3)nc(N3CCNCC3)n2)cc1` [TCMDC-138545] here?
Answer: -5.801%

Question: How did the “% Inhibition” value turn out when `CCN(CC)CCNc1ccnc2[nH]c3ccc(Cl)cc3c12` [TCMDC-131832] was run?
Answer: 4.266%

Question: With `CC(=O)Nc1nc(C(=O)Nc2cccc(-c3ccc(-c4nc5ccccc5[nH]4)cc3)c2)cs1` [TCMDC-137127] as the compound, how does the “% Inhibition” value read?
Answer: 61.93%

Question: With `CCc1cn2c3c(cc(C(=O)N[C@@H](Cc4cccc(Cl)c4)[C@H](O)CNC4CCCCC4)cc13)N(C)S(=O)(=O)CC2` [TCMDC-135649] as the compound, how does the “% Inhibition” value read?
Answer: 39.17%

— publication PMC4552634, “A New Set of Chemical Starting Points with Plasmodium falciparum Transmission-Blocking Potential for Antimalarial Drug Discovery” (PLoS ONE, 2015)
